High-throughput results: PubChem, National Center for Advancing Translational Sciences (NCATS)
In the library only some 2.4% were active in any assay of this set; here they are far more common.
D2 ag-1: agonists of human D2 dopamine receptor (beta-arrestin) | P14416 | DiscoveRx PathHunter D2 beta-arrestin, luminescence, 90 min; 100% = 57 uM dopamine signal | activation, % (no concentration beside the values) | 0.084% of 360,000 active | AID 624465; in the data active = activation above about 40%
Target sequence (P14416 whole entry, looked up): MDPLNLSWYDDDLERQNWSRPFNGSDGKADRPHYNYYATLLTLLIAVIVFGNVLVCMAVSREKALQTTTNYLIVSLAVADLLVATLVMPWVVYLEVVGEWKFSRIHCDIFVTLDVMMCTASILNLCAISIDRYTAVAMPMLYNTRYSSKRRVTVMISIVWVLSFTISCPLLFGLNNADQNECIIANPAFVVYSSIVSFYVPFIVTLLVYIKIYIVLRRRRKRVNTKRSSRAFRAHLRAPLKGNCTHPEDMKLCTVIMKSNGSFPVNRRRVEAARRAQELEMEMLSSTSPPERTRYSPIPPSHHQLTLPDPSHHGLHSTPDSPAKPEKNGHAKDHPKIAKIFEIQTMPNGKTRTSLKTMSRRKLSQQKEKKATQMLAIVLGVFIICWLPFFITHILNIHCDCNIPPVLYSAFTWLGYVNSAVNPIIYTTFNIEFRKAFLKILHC
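Agonist mode: compounds alone added to overnight-plated D2 PathHunter cells for 90 min at 37 C, with 57 uM final dopamine (EC100) defining full response. Beta-arrestin recruitment detected by chemiluminescent reagent, read after 1 h at ambient temperature.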
D2 PAM-1: positive allosteric modulators of human D2 dopamine receptor | AID 485347 | P14416 | 0.34% of 340,000 active | HEK293 T-REx D2, calcium flux, EC20 dopamine potentiation | potentiation, % at 10 µM;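 active = potentiation over 3 SD above the plate norm, cut at about 30% in these data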
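Primary screen. Calcium kinetics in induced HEK293 T-REx D2 cells: compound pre-addition 180 s, EC20 dopamine, 180 s more.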
D2 antag: antagonizes the human D2 dopamine receptor | inhibition, % at 10 µM | P14416 | 2% of 340,000 active | AID 485344 | HEK293 TREx D2 cells, calcium flux, dopamine EC80; in the data active = inhibition above about 30%; inactive = below that, where a call was filed
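Measurement of antagonist activity uses fluorescent calcium dye in inducible HEK293 T-REx D2 cells: 10 s baseline, compound addition with 180 s read, EC80 dopamine addition with a further 180 s read.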
D2 ag-2: D2 dopamine receptor (human) agonism; HEK293 T-REx D2 cells, calcium flux agonist mode; 0.53% of 340,000 active; activation, % at 2 µM; AID 485358; P14416;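 active = activation over 3 SD above normal in the single-dose calcium agonist read, cut at about 30% in these data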
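Agonism is scored from calcium flux in a force-coupled, inducible HEK293 cell line expressing D2, read kinetically for 180 s after compound addition against dopamine controls.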
D2 PAM-2: potentiates the human D2 dopamine receptor allosterically | AID 624464 | 0.23% of 360,000 active | P14416 | potentiation, % (concentration not given with the values) | DiscoveRx D2 beta-arrestin cells, luminescence, 90 min; 100% = 57 uM dopamine signal; in the data active = potentiation above about 50%
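PathHunter D2 cells, attached overnight at 37 deg C, received compound in DMSO plus dopamine at EC20 (50 nM final) for 90 min at 37 deg C. Beta-arrestin recruitment was read as luminescence after 1 h with detection reagent at ambient temperature.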
Each line names hits and unclear results; the compound was inactive in the other large screens; ! = a repeat was not active.

Cc1ccc(CCN=c2c([N+](=O)[O-])nn(-c3ccccc3)n2O)cc1	D2 ag-1 inconclusive, D2 PAM-2 67
COc1ccccc1C/C(N)=N/OC(=O)c1cccc([N+](=O)[O-])c1	D2 ag-1 inconclusive, D2 PAM-2 70
COc1ccccc1C(=O)Nc1ccnn1C1CCN(Cc2cc(C)c(C)cc2C)CC1	D2 antag 53
Fc1c(F)c(F)c(N/N=C/c2c[nH]c3ccccc23)c(F)c1F	D2 ag-1 inconclusive, D2 PAM-2 60
CC1CCCN(CCCNC(=O)c2cc(Sc3ccc(F)cc3)nc3ccccc23)C1 (centres undefined)	none (no result: D2 ag-1, D2 antag, D2 PAM-2)
c1ccc2c(c1)nc1n2CC2CON(C3CCCCC3)C12 (centres undefined)	D2 antag 37.0
COc1ccc2cc(CNc3ccccc3)c(=O)n(CC(=O)Nc3ccc(C)cc3C)c2c1	none (no result: D2 ag-1, D2 antag, D2 PAM-2)
Cc1ccccc1CN1CCN(CC(=O)NCc2ccccc2Cl)C1=O	none (no result: D2 ag-1, D2 antag, D2 PAM-2)
Cc1cccc(/C(N)=N/OC(=O)c2ccc(F)cc2)c1	none
CC(=O)c1cccc(NC(=O)COC(=O)c2ccc3c(c2)OCCO3)c1	D2 antag 39
CCC(=O)C1=C(c2cccc(OC)c2)N(C(=O)CC)n2c(nnc2C2CCCCC2)S1	none (no result: D2 ag-1, D2 antag, D2 PAM-2)
CCOc1ccc(-c2cc3nc(C4CCN(C(=O)OC(C)(C)C)CC4)c(C(=O)Nc4ccc(C)c(F)c4)cn3n2)cc1	none (no result: D2 ag-1, D2 antag, D2 PAM-2)
COc1ccccc1N1CCN(CCCn2c(=S)[nH]c3ccccc3c2=O)CC1	D2 antag 82
COc1ccc(C2N(C(=O)C(F)(F)F)C(C)CN2S(=O)(=O)c2ccc(C)cc2)cc1 (centres undefined)	D2 antag 35
COc1ccc(OCc2cc(C(=O)N[C@H]3CCCCNC3=O)no2)c(Cl)c1	none
c1nc(N2CCCC2)c2[nH]cnc2n1	none
Cc1ccc(C(=O)NC2CCCCC2)cc1	D2 antag 62
Cc1ccc(C(=O)N/N=C\c2ccc(-c3ccc([N+](=O)[O-])cc3)o2)cn1	none
CCOC(=O)c1sc(NC(=O)c2ccncc2)c(C#N)c1C	D2 PAM-1 31, D2 PAM-2 inconclusive
COc1cc(/C=N/NC(=O)C(=O)NCc2cccnc2)ccc1O	none
Cc1c(F)cccc1NC(=O)C1CCCN1S(=O)(=O)c1ccc(F)cc1 (centres undefined)	none (no result: D2 ag-1, D2 antag, D2 PAM-2)
O=C(c1ccc(S(=O)(=O)Nc2ccccc2F)cc1)N1CCCC1	D2 antag 51
COc1cc(Cl)ccc1OCc1cc(C(=O)N2CCN(C)C(=O)[C@@H]2C)no1	none (no result: D2 PAM-1, D2 antag, D2 ag-2)
Cc1ccc(CNc2ncnc3cc(Cl)ccc23)cc1	none
CC(C)(C)C(=O)NC(=S)NNC(=O)c1ccncc1	none
CN(C)S(=O)(=O)c1cccc(NC(=O)c2ccc(OC(F)(F)F)cc2)c1	D2 antag 46
CC(Oc1ccc(F)cc1)C(=O)Nc1cc(S(=O)(=O)N2CCOCC2)ccc1N1CCCC1 (centres undefined)	none
O=c1ccc2cccc([N+](=O)[O-])c2[nH]1	none (no result: D2 PAM-1, D2 antag, D2 ag-2)
COc1ccccc1N1CCN(CC(=O)Nc2ccc3c(c2)OCCO3)CC1	none
COc1cccc(OC)c1C(=O)OCC(=O)NC1CCCCCC1	D2 antag 81.9
Cc1ccccc1NC(=O)C1CCN(S(=O)(=O)c2cccc3nonc23)CC1	D2 PAM-1 44!
Oc1cc2c(c(Cl)c1O)CCNCC2c1ccccc1 (centres undefined)	none (no result: D2 PAM-1, D2 antag, D2 ag-2)
Cc1ccc(C(=O)COC(=O)c2cccc(NC(=O)c3ccc([N+](=O)[O-])cc3[N+](=O)[O-])c2)cc1	D2 ag-1 inconclusive, D2 PAM-2 122.2
CCOc1cccc(-c2c(C(=O)N/N=C/c3cccs3)nnn2-c2nonc2N)c1	D2 antag 32
Cc1ccc(S(=O)(=O)NNC(=O)CCC(=O)Nc2ccc(C)c(C)c2)cc1	D2 antag 32
O=C(c1ccc(N2CCC3(CC2)OCCO3)c([N+](=O)[O-])c1)N1CCOCC1	D2 antag 31
Cc1cc(C)n(CCn2nc(C)cc2C)n1	D2 antag 41
COc1cccc(CN2C(=O)N(c3ccc(C)cc3)C(=O)C2CC(=O)Nc2cc(OC)cc(OC)c2)c1 (centres undefined)	none (no result: D2 ag-1, D2 antag, D2 PAM-2)
CCn1c(C(=O)N2CCCC(C(=O)N3CCN(c4cc(C)ccc4C)CC3)C2)cc2sccc21 (centres undefined)	none (no result: D2 ag-1, D2 antag, D2 PAM-2)
S=C(Nc1ccc(Cl)cc1Cl)NC1CCN(Cc2ccccc2)CC1	D2 antag 74.7
